In the supplement of paper PMC9262897, “Low-cost anti-mycobacterial drug discovery using engineered E. coli” (Nature Communications, 2022) one finds growth data, which are given here for eleven molecules.

The structures appear in SMILES notation. Counter-ions that a name gives are not always drawn. ± gives the standard deviation of the averaged measurements.

This test deals with E. coli TESEC Mtb DapB. Put plainly: growth (OD600 after 10 h); higher = more growth (less inhibition). The conditions noted are these: arabinose induction (level): High; compound 0.1 mM; raw OD600 reference: median of DMSO wells […], cell-free background 0.041. How it is done:
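TESEC E. coli strains in which the native enzyme is deleted and replaced by arabinose-inducible Mtb Asd, DapB, CysH or TrpD, each grown in its selective medium. Strains were screened against the Prestwick library at 0.1 mM and 1% DMSO in 384-well format at low and high arabinose induction. Growth is read as OD600 after 10 h in triplicate.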
As to `CN(C(=O)C(Cl)Cl)c1ccc(OC(=O)c2ccco2)cc1` [Diloxanide furoate], the growth is 0.2046 ± 0.0011.

In turn, `Cc1c(Cl)cccc1Nc1ccccc1C(=O)O` [Tolfenamic acid] showed a growth of 0.0686 ± 0.0054.

In turn, `COc1ccc(C(=O)CC(=O)c2ccc(C(C)(C)C)cc2)cc1` [Avobenzone] had a growth of 0.202 ± 0.072.

The molecule `NCc1ccccc1CC(=O)N[C@@H]1C(=O)N2C(C(=O)O)=C(CSc3nnnn3CC(=O)O)CS[C@H]12` [Ceforanide] registered a growth of 0.182 ± 0.012.

Take `CN(C)CCCN1c2ccccc2CCc2ccccc21` [Imipramine hydrochloride]: the growth stood at 0.194 ± 0.016.

Consider `COc1ccc(-c2cc(=O)c3c(O)cc(O[C@@H]4O[C@H](CO[C@@H]5O[C@@H](C)[C@H](O)[C@@H](O)[C@H]5O)[C@@H](O)[C@H](O)[C@H]4O)cc3o2)cc1O` [Diosmin], for which the growth was 0.225 ± 0.016.

The molecule `COC(=O)N/N=C/c1c[n+]([O-])c2ccccc2[n+]1[O-]` [Carbadox] came in with a growth of 0.163 ± 0.017.

Consider `N=C(N)NC(=O)c1nc(Cl)c(N)nc1N` [Amiloride hydrochloride dihydrate], for which the growth was determined as 0.203 ± 0.0053.

The molecule `Nc1nc(Cl)nc2c1ncn2[C@H]1C[C@H](O)[C@@H](CO)O1` [Cladribine] gave a growth of 0.244 ± 0.046.

In the case of `CO[C@@]1(NC(=O)C2SC(=C(C(N)=O)C(=O)O)S2)C(=O)N2C(C(=O)O)=C(CSc3nnnn3C)CS[C@@H]21` (stereo partly specified) [Cefotetan], the growth was 0.0527 ± 0.0035.

`CC(=O)O[C@H]1C[C@@]2(C)[C@@H](C[C@@H](O)[C@H]3[C@@]4(C)CC[C@@H](O)[C@@H](C)[C@@H]4CC[C@@]32C)/C1=C(\CCC=C(C)C)C(=O)O` [Fusidic acid sodium salt] gave a growth of 0.0536 ± 0.0022.
